# The source made the active and inactive calls. The calls were made as follows: active = hit-call score of the fitted dose curve at least 0.9, where 1 is the maximum; inactive = score below 0.9.
# Experiments:
# [1] = read-out: Interleukin-1 alpha (IL1a), IL1A (gene 3552); test: BSK_KF3CT_IL1a: BioMAP Diversity Plus: KF3CT Assay for Interleukin-1 alpha (IL1a) Biomarker Activity (AID 2283070); details: primary human keratinocytes with fibroblasts; actives raise or lower the signal
# Outline: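 Primary human keratinocyte plus foreskin fibroblast co-culture, dosed and measured at 24 h in 96-well plates. IL-1a level quantified by ELISA; bidirectional fit relative to DMSO.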
# [2] = read-out: Transforming growth factor beta 1 (TGFb1), TGFB1 (gene 7040); test: BSK_KF3CT_TGFb1: BioMAP Diversity Plus: KF3CT Assay for Transforming growth factor beta 1 (TGFb1) Biomarker Activity (AID 2283072); details: primary human keratinocytes with fibroblasts; actives raise or lower the signal
# Outline: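 Human keratinocyte/foreskin fibroblast co-culture; TGF-b1 measured by ELISA 24 h after dosing, fitted bidirectionally versus DMSO. Cytotoxicity checked in parallel cultures by total protein (SRB staining, 560 nm).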
# [3] = read-out: C-C motif chemokine 2 (Homo sapiens) (UniProt P13500); test: BSK_KF3CT_MCP1: BioMAP Diversity Plus: KF3CT Assay for Monocyte Chemoattractant Protein 1 (MCP1/CCL2) Biomarker Activity (AID 2283073); details: primary human keratinocytes with fibroblasts; actives raise or lower the signal
# Outline: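 Biomarker MCP-1 is measured by ELISA in primary human keratinocytes co-cultured with foreskin fibroblasts, 24 h after chemical treatment; DMSO serves as the negative control and activity baseline.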
# [4] = read-out: Matrix Metallopeptidase 9 (MMP9), MMP9 (gene 4318); test: BSK_KF3CT_MMP9: BioMAP Diversity Plus: KF3CT Assay for Matrix Metallopeptidase 9 (MMP9) Biomarker Activity (AID 2283074); details: primary human keratinocytes with fibroblasts; actives raise or lower the signal;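 as to AC50: MMP9 protein level quantified by ELISA in the co-culture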
# Outline: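 Human keratinocyte and foreskin fibroblast co-culture exposed to chemicals for 24 h; MMP9 biomarker measured by ELISA, bidirectional fitting relative to DMSO; cytotoxicity tracked by SRB total protein staining in parallel cultures.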
# [5] = read-out: urokinase plasminogen activator (uPA), PLAU (gene 5328); test: BSK_KF3CT_uPA: BioMAP Diversity Plus: KF3CT Assay for urokinase plasminogen activator (uPA) Biomarker Activity (AID 2283075); details: primary human keratinocytes with fibroblasts; actives raise or lower the signal
# Outline: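 Primary human keratinocyte/foreskin fibroblast co-culture exposed to chemical; uPA measured by ELISA at 24 h. Bidirectional fit versus DMSO, with parallel SRB total-protein staining for cytotoxicity.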
# CD40, CD40 (gene 958) [6] = test: BSK_LPS_CD40: BioMAP Diversity Plus: LPS Assay for CD40 Biomarker Activity (AID 2283076); details: primary human HUVEC with PBMC; actives raise or lower the signal
# Outline: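 Using a multiplexed primary human co-culture (umbilical vein endothelium plus PBMC), CD40 was read by ELISA 24 h after dosing, with cytotoxicity tracked by sulforhodamine B staining of parallel cultures and activity fitted bidirectionally versus DMSO.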
# [7] = read-out: E-selectin (Homo sapiens) (UniProt P16581); test: BSK_LPS_Eselectin: BioMAP Diversity Plus: LPS Assay for Eselectin Biomarker Activity (AID 2283077); details: primary human HUVEC with PBMC; actives raise or lower the signal
# Outline: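 Dose chemical onto LPS-driven HUVEC/PBMC co-culture; after 24 h, run ELISA for E-selectin; fit up- and down-going responses relative to DMSO control.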
# [8] = read-out: Interleukin-8 (IL8), CXCL8 (gene 3576); test: BSK_LPS_IL8: BioMAP Diversity Plus: LPS Assay for Interleukin-8 (IL8) Biomarker Activity (AID 2283078); details: primary human HUVEC with PBMC; actives raise or lower the signal
# Outline: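 In this LPS system, chemical-treated human umbilical vein endothelium/PBMC co-cultures were harvested at 24 h for IL-8 ELISA.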
# [9] = BSK_LPS_SRB: Viability Assessment in the BioMAP Diversity Plus: LPS Assay (AID 2283079); details: primary human HUVEC with PBMC;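 also: total protein by sulforhodamine B absorbance as a cytotoxicity measure; measured one day after compound addition; fitted in both directions against DMSO so loss or gain of signal counts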
# Outline: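 Cytotoxicity endpoint in human endothelial–PBMC co-culture: 24 h exposure, then SRB (0.1%) staining, 560 nm read.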
# [10] = read-out: Interleukin-1 alpha (IL1a), IL1A (gene 3552); test: BSK_LPS_IL1a: BioMAP Diversity Plus: LPS Assay for Interleukin-1 alpha (IL1a) Biomarker Activity (AID 2283080); details: primary human HUVEC with PBMC; actives raise or lower the signal
# Outline: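 Primary human HUVEC and PBMC co-culture stimulated with LPS is dosed and harvested at 24 h. Both increases and decreases in ELISA-measured IL-1a are scored relative to DMSO.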
# [11] = read-out: Monocyte Chemoattractant Protein-1 (MCP1), CCL2 (gene 6347); test: BSK_LPS_MCP1: BioMAP Diversity Plus: LPS Assay for Monocyte Chemoattractant Protein-1 (MCP1) Biomarker Activity (AID 2283081); details: primary human HUVEC with PBMC; actives raise or lower the signal
# Outline: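 Values derive from bidirectional fitting against DMSO of ELISA-measured MCP-1 in a human primary endothelial and mononuclear cell co-culture, 24 h after chemical addition under LPS activation.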
# [12] = BSK_LPS_PGE2: BioMAP Diversity Plus: LPS Assay for Prostaglandin E2 (PGE2) Biomarker Activity (AID 2283082); details: primary human HUVEC with PBMC; actives raise or lower the signal;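 as to AC50: secreted prostaglandin E2 measured by ELISA in LPS-stimulated co-culture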
# Outline: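 HUVEC plus human PBMC co-culture stimulated with LPS; secreted PGE2 quantified by ELISA 24 h after chemical dosing. Activity fitted bidirectionally against DMSO baseline; parallel SRB staining (0.1% SRB after 10% TCA fixation, 560 nm) flags overt cytotoxicity.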
# [13] = read-out: Macrophage colony-stimulating factor (MCSF), CSF1 (gene 1435); test: BSK_LPS_MCSF: BioMAP Diversity Plus: LPS Assay for Macrophage colony-stimulating factor (MCSF) Biomarker Activity (AID 2283083); details: primary human HUVEC with PBMC; actives raise or lower the signal
# Outline: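 Bidirectional fit versus DMSO of ELISA-measured M-CSF in co-cultured human umbilical vein endothelial cells and PBMC, sampled 24 h after dosing.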
# [14] = read-out: Tissue Factor, F3 (gene 2152); test: BSK_LPS_TissueFactor: BioMAP Diversity Plus: LPS Assay for Tissue Factor Biomarker Activity (AID 2283084); details: primary human HUVEC with PBMC; actives raise or lower the signal
# Outline: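 Read-out: CD142 ELISA, 24 h. System: LPS-driven human endothelial/PBMC co-culture. Analysis: up- or down-signal fitted against DMSO.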
# [15] = read-out: Tumor necrosis factor (Homo sapiens) (UniProt P01375); test: BSK_LPS_TNFa: BioMAP Diversity Plus: LPS Assay for Tumour Necrosis Factor alpha (TNFa) Biomarker Activity (AID 2283085); details: primary human HUVEC with PBMC; actives raise or lower the signal;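 as to AC50: TNFa protein level quantified by ELISA in the co-culture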
# Outline: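 Human umbilical vein endothelial cells co-cultured with PBMC and stimulated with LPS. TNFa was measured by ELISA 24 h after chemical dosing, fitted bidirectionally relative to DMSO.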
# [16] = read-out: Vascular cell adhesion molecule 1 (VCAM1), VCAM1 (gene 7412); test: BSK_LPS_VCAM1: BioMAP Diversity Plus: LPS Assay for Vascular cell adhesion molecule 1 (VCAM1) Biomarker Activity (AID 2283086); details: primary human HUVEC with PBMC; actives raise or lower the signal
# Outline: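 Human umbilical vein endothelial cells co-cultured with PBMC and stimulated with LPS; VCAM-1 measured by ELISA 24 h after dosing. Bidirectional curve fitting against DMSO baseline; cytotoxicity tracked in parallel by SRB total-protein staining.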
# CD38, CD38 (gene 952) = test: BSK_SAg_CD38: BioMAP Diversity Plus: SAg Assay for CD38 Biomarker Activity (AID 2283087); details: primary human HUVEC with PBMC; actives raise or lower the signal
# Outline: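 Human HUVEC plus PBMC co-culture stimulated with superantigen; CD38 measured by ELISA 24 h after chemical dosing. Fluorescence read-out, bidirectional fit against DMSO; cytotoxicity tracked in parallel by SRB and Alamar Blue.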
# CD40, CD40 (gene 958) [17] = test: BSK_SAg_CD40: BioMAP Diversity Plus: SAg Assay for CD40 Biomarker Activity (AID 2283088); details: primary human HUVEC with PBMC; actives raise or lower the signal
# Outline: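 Endpoint derived by fitting increases or decreases versus DMSO controls. CD40 is detected by fluorescence ELISA in a human vascular co-culture of endothelium and PBMC at 24 h.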
# CD69, CD69 (gene 969) = test: BSK_SAg_CD69: BioMAP Diversity Plus: SAg Assay for CD69 Biomarker Activity (AID 2283089); details: primary human HUVEC with PBMC; actives raise or lower the signal;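 as to AC50: cell surface CD69 protein quantified by ELISA with fluorescence detection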
# Outline: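 Values derive from bidirectional fitting relative to DMSO vehicle. Cells: umbilical vein endothelium plus peripheral blood mononuclear cells, treated 24 h before fluorescent ELISA for CD69.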
# [18] = read-out: TIMP metallopeptidase inhibitor 2 (TIMP2), TIMP2 (gene 7077); test: BSK_KF3CT_TIMP2: BioMAP Diversity Plus: KF3CT Assay for TIMP metallopeptidase inhibitor 2 (TIMP2) Biomarker Activity (AID 2283071); details: primary human keratinocytes with fibroblasts; actives raise or lower the signal
# Outline: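 Co-culture of human primary keratinocytes and foreskin fibroblasts, measured 24 h after chemical dosing. TIMP-2 quantified by ELISA and fitted in both directions relative to DMSO. Cytotoxicity checked in parallel cultures by SRB total-protein staining.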
# Sequence of Tumor necrosis factor (Homo sapiens) (P01375 whole entry, looked up): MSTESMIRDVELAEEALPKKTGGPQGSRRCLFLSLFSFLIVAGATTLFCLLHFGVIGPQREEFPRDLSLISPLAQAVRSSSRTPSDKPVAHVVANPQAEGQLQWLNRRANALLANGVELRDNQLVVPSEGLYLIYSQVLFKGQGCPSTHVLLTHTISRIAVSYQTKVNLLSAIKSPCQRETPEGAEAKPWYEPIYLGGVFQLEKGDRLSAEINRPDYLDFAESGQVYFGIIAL
# Sequence of E-selectin (Homo sapiens) (P16581 whole entry, looked up): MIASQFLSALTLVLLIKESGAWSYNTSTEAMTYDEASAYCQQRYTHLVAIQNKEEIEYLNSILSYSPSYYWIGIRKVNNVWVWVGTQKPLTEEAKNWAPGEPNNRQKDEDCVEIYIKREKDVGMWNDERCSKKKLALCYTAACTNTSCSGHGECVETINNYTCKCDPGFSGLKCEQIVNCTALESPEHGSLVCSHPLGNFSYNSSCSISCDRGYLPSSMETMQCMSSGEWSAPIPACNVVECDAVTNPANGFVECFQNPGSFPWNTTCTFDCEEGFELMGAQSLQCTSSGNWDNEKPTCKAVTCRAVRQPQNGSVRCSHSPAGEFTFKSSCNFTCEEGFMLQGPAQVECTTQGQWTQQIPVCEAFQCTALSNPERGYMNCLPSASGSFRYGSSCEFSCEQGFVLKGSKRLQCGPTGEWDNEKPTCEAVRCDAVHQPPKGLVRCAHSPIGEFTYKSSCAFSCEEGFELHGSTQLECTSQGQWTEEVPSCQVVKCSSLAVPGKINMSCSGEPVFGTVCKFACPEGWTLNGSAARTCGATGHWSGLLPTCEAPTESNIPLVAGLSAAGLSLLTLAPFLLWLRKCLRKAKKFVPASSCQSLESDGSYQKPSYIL
structure (smiles),measurement,setting,value
CCCc1ccccc1,outcome,[1],inactive
same,outcome,[2],inactive
same,outcome,[3],inactive
same,outcome,[4],inactive
same,outcome,[5],inactive
same,outcome,"CD40, CD40 (gene 958) [6]",inactive
same,outcome,[7],inactive
same,outcome,[8],inactive
same,outcome,[9],inactive
same,outcome,[10],inactive
same,outcome,[11],inactive
same,outcome,[12],inactive
same,outcome,[13],inactive
same,outcome,[14],inactive
same,outcome,[15],inactive
same,outcome,[16],inactive
same,outcome,"CD38, CD38 (gene 952)",inactive
same,outcome,"CD40, CD40 (gene 958) [17]",inactive
same,outcome,"CD69, CD69 (gene 969)",inactive
OC(CCl)CCl,outcome,[1],inactive
same,outcome,[18],inactive
same,outcome,[2],inactive
same,outcome,[3],inactive
same,outcome,[4],inactive
same,outcome,[5],inactive
same,outcome,"CD40, CD40 (gene 958) [6]",inactive
same,outcome,[7],inactive
same,outcome,[8],inactive
same,outcome,[9],inactive
same,outcome,[12],inactive
same,outcome,[13],inactive
same,outcome,[14],inactive
same,outcome,[15],inactive
same,outcome,[16],inactive
same,outcome,"CD38, CD38 (gene 952)",inactive
same,outcome,"CD40, CD40 (gene 958) [17]",inactive
same,outcome,"CD69, CD69 (gene 969)",inactive
NC(=O)N(O)[C@@H]1COc2cc(OCc3ccccc3)ccc21,outcome,[1],inactive
same,outcome,[18],inactive
same,outcome,[2],inactive
same,outcome,[3],inactive
same,outcome,[4],inactive
same,outcome,[5],inactive
same,outcome,"CD40, CD40 (gene 958) [6]",inactive
same,outcome,[7],inactive
same,outcome,[8],inactive
same,outcome,[9],inactive
same,AC50,[12],3.45 µM (active)
same,outcome,[13],inactive
same,outcome,[14],inactive
same,outcome,[15],inactive
same,outcome,[16],inactive
same,outcome,"CD38, CD38 (gene 952)",inactive
same,outcome,"CD40, CD40 (gene 958) [17]",inactive
same,outcome,"CD69, CD69 (gene 969)",inactive
CC(C)C(=O)Nc1ccc([N+](=O)[O-])c(C(F)(F)F)c1,outcome,[1],inactive
same,outcome,[2],inactive
same,outcome,[3],inactive
same,outcome,[4],inactive
same,outcome,[5],inactive
same,outcome,"CD40, CD40 (gene 958) [6]",inactive
same,outcome,[7],inactive
same,outcome,[8],inactive
same,outcome,[9],inactive
same,outcome,[10],inactive
same,outcome,[11],inactive
same,outcome,[12],inactive
same,outcome,[13],inactive
same,outcome,[14],inactive
same,outcome,[15],inactive
same,outcome,[16],inactive
same,AC50,"CD38, CD38 (gene 952)",14.7 µM (active)
same,outcome,"CD40, CD40 (gene 958) [17]",inactive
same,AC50,"CD69, CD69 (gene 969)",20 µM (active)
COc1cc2c(c(OC)c1OC)-c1ccc(OC)c(=O)cc1[C@@H](NC(C)=O)CC2,outcome,[1],inactive
same,outcome,[18],inactive
same,outcome,[2],inactive
same,outcome,[3],inactive
same,AC50,[4],0.548 µM (active)
same,outcome,[5],inactive
same,AC50,"CD40, CD40 (gene 958) [6]",0.148 µM (active)
same,outcome,[7],inactive
same,outcome,[8],inactive
same,AC50,[9],0.245 µM (active)
same,outcome,[12],inactive
same,AC50,[13],0.493 µM (active)
same,outcome,[14],inactive
same,AC50,[15],2.39 µM (active)
same,AC50,[16],0.431 µM (active)
same,AC50,"CD38, CD38 (gene 952)",0.148 µM (active)
same,AC50,"CD40, CD40 (gene 958) [17]",0.218 µM (active)
same,AC50,"CD69, CD69 (gene 969)",0.505 µM (active)
CCCCCCCCCCCCCCCCOS(=O)(=O)O,AC50,[1],15.6 µM (active)
same,AC50,[18],19.5 µM (active)
same,AC50,[2],17.4 µM (active)
same,AC50,[3],16.8 µM (active)
same,AC50,[4],18.5 µM (active)
same,AC50,[5],15.6 µM (active)
same,outcome,"CD40, CD40 (gene 958) [6]",inactive
same,outcome,[7],inactive
same,outcome,[8],inactive
same,outcome,[9],inactive
same,outcome,[12],inactive
same,outcome,[13],inactive
same,outcome,[14],inactive
same,outcome,[15],inactive
same,outcome,[16],inactive
same,AC50,"CD38, CD38 (gene 952)",5.57 µM (active)
same,outcome,"CD40, CD40 (gene 958) [17]",inactive
same,outcome,"CD69, CD69 (gene 969)",inactive
O=S(=O)(O)c1ccc(N=Nc2c(O)ccc3cc(S(=O)(=O)O)ccc23)cc1,outcome,[1],inactive
same,outcome,[2],inactive
same,outcome,[3],inactive
same,outcome,[4],inactive
same,outcome,[5],inactive
same,outcome,"CD40, CD40 (gene 958) [6]",inactive
same,outcome,[7],inactive
same,outcome,[8],inactive
same,outcome,[9],inactive
same,outcome,[10],inactive
same,outcome,[11],inactive
same,outcome,[12],inactive
same,outcome,[13],inactive
same,outcome,[14],inactive
same,outcome,[15],inactive
same,outcome,[16],inactive
same,outcome,"CD38, CD38 (gene 952)",inactive
same,outcome,"CD40, CD40 (gene 958) [17]",inactive
same,outcome,"CD69, CD69 (gene 969)",inactive
